Results filed as inconclusive are left out. Entries that show only a call come without a potency. The source made the active and inactive calls. Calls follow the shape of the full dose curve.
What follows are compounds tested against Acetylcholinesterase (Homo sapiens) (UniProt P22303) (assay: Acetylcholinesterase (AChE) small molecule antagonists: colormetric cell-based qHTS assay (AID 1347395; also: nearly all actives have a fitted effect of over 30% in size)). Settings: SH-SY5Y cells AChE activity, colorimetric (Ellman); series mostly up to 115 µM.
Procedure, shortened: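 After overnight attachment at 37 C, SH-SY5Y cells get 30 min compound exposure; detection cocktail (acetylthiocholine, DTNB) then incubates 90 min at 37 C, and absorbance reflects AChE-generated thiocholine.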

Sequence of Acetylcholinesterase (Homo sapiens) (P22303 whole entry, looked up): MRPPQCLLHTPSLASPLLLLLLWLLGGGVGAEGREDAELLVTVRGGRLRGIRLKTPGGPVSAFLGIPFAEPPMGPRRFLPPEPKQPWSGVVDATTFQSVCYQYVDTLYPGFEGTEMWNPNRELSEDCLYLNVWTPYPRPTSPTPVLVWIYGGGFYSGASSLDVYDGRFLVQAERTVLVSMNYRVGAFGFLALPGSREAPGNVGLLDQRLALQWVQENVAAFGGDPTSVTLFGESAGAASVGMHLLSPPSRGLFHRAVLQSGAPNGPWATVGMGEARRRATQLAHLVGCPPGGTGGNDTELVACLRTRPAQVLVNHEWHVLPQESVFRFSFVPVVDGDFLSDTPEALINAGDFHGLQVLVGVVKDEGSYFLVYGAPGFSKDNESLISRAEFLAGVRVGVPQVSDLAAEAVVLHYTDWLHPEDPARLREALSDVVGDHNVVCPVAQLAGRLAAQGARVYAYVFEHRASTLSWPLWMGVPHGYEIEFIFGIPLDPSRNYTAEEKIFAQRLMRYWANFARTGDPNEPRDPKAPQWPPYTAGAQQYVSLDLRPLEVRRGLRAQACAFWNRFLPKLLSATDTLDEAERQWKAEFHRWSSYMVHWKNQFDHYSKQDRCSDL

| Structure (SMILES) | Potency | activity, negative = inhibition | outcome |
| --- | --- | --- | --- |
| OCCCC1CCCCC1 | inactive |  |  |
| NCC1CCCC(CN)C1 (centres undefined) | inactive |  |  |
| COc1cc(C(C)C)ccc1C |  | 0.291% [at 23.6 µM] (inactive) |  |
| O=C(O)c1cc(=O)c2ccccc2o1 | inactive |  |  |
| CCC(=O)C(=O)CC | inactive |  |  |
| c1csc(SSc2cccs2)c1 | inactive |  |  |
| CC(C)(C)c1cc(C=O)cc(C(C)(C)C)c1O | inactive |  |  |
| Clc1cc(Cl)c(Cl)nc1Cl | inactive |  |  |
| COc1cc(N)ccc1C | inactive |  |  |
| Cc1cc(CC(=O)O)c(C)n1-c1ccc(Cl)cc1 | inactive |  |  |
| CCCCCCCCCOC(=O)c1ccccc1C(=O)OCCCCCCCCC | inactive |  |  |
| COc1cc(C=C2CCC/C(=C\c3ccc(O)c(OC)c3)C2=O)ccc1O | inactive |  |  |
| CN(C)C(=O)Nc1ccc(Oc2ccc(Cl)cc2)cc1 | inactive |  |  |
| CCCCC(=O)O[C@]1(C(=O)CO)[C@H](C)C[C@H]2[C@@H]3CCC4=CC(=O)C=C[C@]4(C)[C@@]3(F)[C@@H](O)C[C@@]21C | inactive |  |  |
| NC(=O)c1ccncc1 | inactive |  |  |
| CC(=O)N[C@@H](CCC(=O)O)C(=O)O | inactive |  |  |
| CO[Si](CCCCl)(OC)OC | inactive |  |  |
| OC(C#CCN1CCCC1)(c1ccccc1)c1ccccc1 | inactive |  |  |
| C=C(C)CCCC | inactive |  |  |
| O=CNc1ccccc1 | inactive |  |  |

| Structure (SMILES) | Potency | activity, negative = inhibition | outcome |
| --- | --- | --- | --- |
| O=S(=O)(O)c1cc(I)c(O)c2ncccc12 | inactive |  |  |
| O=C(Nc1ccc(Oc2ccc(Cl)cc2)c(Cl)c1)c1cc(I)cc(I)c1O | inactive |  |  |
| CCN(CC)CC(=O)OCC(=O)[C@@]1(O)CC[C@H]2[C@@H]3CCC4=CC(=O)CC[C@]4(C)[C@H]3[C@@H](O)C[C@@]21C | inactive |  |  |
| CC(C)(C)OC(=O)c1ccccc1C(=O)O | inactive |  |  |
| O=c1cccccc1O | inactive |  |  |
| CCO[Si](CCC1CCC2OC2C1)(OCC)OCC (centres undefined) | inactive |  |  |
| C=C(C)C(=O)NCCCN(C)C | inactive |  |  |
| COC(=O)C1=C(C)NC(C)=C(C(=O)OC(C)(C)CN(C)CCC(c2ccccc2)c2ccccc2)C1c1cccc([N+](=O)[O-])c1 (centres undefined) | inactive |  |  |
| CC1COc2c(N3CCN(C)CC3)c(F)cc3c(=O)c(C(=O)O)cn1c23 (centres undefined) | inactive |  |  |
| Oc1cccc2c(O)cccc12 | inactive |  |  |
| O=C1CC[C@@H](C(=O)O)N1 | inactive |  |  |
| CC(=O)NO | inactive |  |  |
| O=S(=O)(O)c1ccc(Nc2nc(Nc3ccc(/C=C/c4ccc(Nc5nc(Nc6ccc(S(=O)(=O)O)cc6)nc(N(CCO)CCO)n5)cc4S(=O)(=O)O)c(S(=O)(=O)O)c3)nc(N(CCO)CCO)n2)cc1 | inactive |  |  |
| CCCCOC(=O)/C=C\C(=O)OCCCC | inactive |  |  |
| Cc1ccc(=O)n(-c2ccccc2)c1 | inactive |  |  |
| CCCCCCCC/C=C\CCCCCCCC(=O)N(C)CC(=O)O | inactive |  |  |
| CNCCCC1c2ccccc2C=Cc2ccccc21 |  |  | inactive |
| Cc1ccc(O)cn1 | inactive |  |  |
| O=C(O)CNC(=O)c1ccccc1I | inactive |  |  |

Source: PubChem BioAssay (Tox21)
